Reference: the supplement of paper PMC10849652
Of roughly 7,900 targets only a part is listed; those with a hit were picked by preference. About 0.6% of all pairs of compound and target were hits. Values without a mark were called inactive.

Key:
Assay in all cases: log2 fold change, soluble protein after heating vs DMSO (PISA); higher = thermal stabilisation; K562 cells, 10 uM, 30 min; active = over 0.2 and 3.5 SD of the protein, either way, in both replicates (recomputed)
[1] = compound: CS(=O)(=O)c1ccc(-c2cnc(N)c(C(=O)Nc3ccccc3)n2)cc1
Outline: (§1)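 K562 cells (2×10^6 cells/mL) were treated with 10 μM compound for 30 min, and aliquots were heated for 3 min over 48°C-58°C. Pooled aliquots were extracted in PBS with 0.5% NP-40 at 4°C, and the supernatant after 21,000xg for 90 min was measured by TMTpro 16plex LC-MS/MS with channel sums equalised. Reported thermal stability, relative to control samples and from duplicates, is a log2 fold change.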

crizotinib = compound: C[C@@H](Oc1cc(-c2cnn(C3CCNCC3)c2)cnc1N)c1c(Cl)ccc(F)c1Cl [crizotinib]
Outline: as §1

[2] = compound: C[C@@H]1COCCN1C2=NC(=NC(=C2)C3(CC3)S(=O)(=O)C)C4=C5C=CNC5=CC=C4
Outline: as §1

[3] = compound: C[C@H](C1=CC=C(C=C1)C(=O)NC2=C3C=CNC3=NC=C2)N
Outline: as §1

duvelisib = compound: C[C@H](Nc1ncnc2nc[nH]c12)c1cc2cccc(Cl)c2c(=O)n1-c1ccccc1 [duvelisib]
Outline: as §1

gandotinib = compound: Cc1cc(Nc2cc(CN3CCOCC3)c3nc(C)c(Cc4ccc(Cl)cc4F)n3n2)n[nH]1 [gandotinib]
Outline: as §1

tozasertib = compound: Cc1cc(Nc2cc(N3CCN(C)CC3)nc(Sc3ccc(NC(=O)C4CC4)cc3)n2)n[nH]1 [tozasertib]
Outline: as §1

[4] = compound: Cc1cc(SCc2sc(-c3ccc(C(F)(F)F)cc3)nc2C)ccc1OCC(=O)O
Outline: as §1

doramapimod = compound: Cc1ccc(-n2nc(C(C)(C)C)cc2NC(=O)Nc2ccc(OCCN3CCOCC3)c3ccccc23)cc1 [doramapimod]
Outline: as §1

ispinesib = compound: Cc1ccc(C(=O)N(CCCN)[C@@H](c2nc3cc(Cl)ccc3c(=O)n2Cc2ccccc2)C(C)C)cc1 [ispinesib]
Outline: as §1

Chain of UniProt Q03468 (Q03468 whole entry, looked up): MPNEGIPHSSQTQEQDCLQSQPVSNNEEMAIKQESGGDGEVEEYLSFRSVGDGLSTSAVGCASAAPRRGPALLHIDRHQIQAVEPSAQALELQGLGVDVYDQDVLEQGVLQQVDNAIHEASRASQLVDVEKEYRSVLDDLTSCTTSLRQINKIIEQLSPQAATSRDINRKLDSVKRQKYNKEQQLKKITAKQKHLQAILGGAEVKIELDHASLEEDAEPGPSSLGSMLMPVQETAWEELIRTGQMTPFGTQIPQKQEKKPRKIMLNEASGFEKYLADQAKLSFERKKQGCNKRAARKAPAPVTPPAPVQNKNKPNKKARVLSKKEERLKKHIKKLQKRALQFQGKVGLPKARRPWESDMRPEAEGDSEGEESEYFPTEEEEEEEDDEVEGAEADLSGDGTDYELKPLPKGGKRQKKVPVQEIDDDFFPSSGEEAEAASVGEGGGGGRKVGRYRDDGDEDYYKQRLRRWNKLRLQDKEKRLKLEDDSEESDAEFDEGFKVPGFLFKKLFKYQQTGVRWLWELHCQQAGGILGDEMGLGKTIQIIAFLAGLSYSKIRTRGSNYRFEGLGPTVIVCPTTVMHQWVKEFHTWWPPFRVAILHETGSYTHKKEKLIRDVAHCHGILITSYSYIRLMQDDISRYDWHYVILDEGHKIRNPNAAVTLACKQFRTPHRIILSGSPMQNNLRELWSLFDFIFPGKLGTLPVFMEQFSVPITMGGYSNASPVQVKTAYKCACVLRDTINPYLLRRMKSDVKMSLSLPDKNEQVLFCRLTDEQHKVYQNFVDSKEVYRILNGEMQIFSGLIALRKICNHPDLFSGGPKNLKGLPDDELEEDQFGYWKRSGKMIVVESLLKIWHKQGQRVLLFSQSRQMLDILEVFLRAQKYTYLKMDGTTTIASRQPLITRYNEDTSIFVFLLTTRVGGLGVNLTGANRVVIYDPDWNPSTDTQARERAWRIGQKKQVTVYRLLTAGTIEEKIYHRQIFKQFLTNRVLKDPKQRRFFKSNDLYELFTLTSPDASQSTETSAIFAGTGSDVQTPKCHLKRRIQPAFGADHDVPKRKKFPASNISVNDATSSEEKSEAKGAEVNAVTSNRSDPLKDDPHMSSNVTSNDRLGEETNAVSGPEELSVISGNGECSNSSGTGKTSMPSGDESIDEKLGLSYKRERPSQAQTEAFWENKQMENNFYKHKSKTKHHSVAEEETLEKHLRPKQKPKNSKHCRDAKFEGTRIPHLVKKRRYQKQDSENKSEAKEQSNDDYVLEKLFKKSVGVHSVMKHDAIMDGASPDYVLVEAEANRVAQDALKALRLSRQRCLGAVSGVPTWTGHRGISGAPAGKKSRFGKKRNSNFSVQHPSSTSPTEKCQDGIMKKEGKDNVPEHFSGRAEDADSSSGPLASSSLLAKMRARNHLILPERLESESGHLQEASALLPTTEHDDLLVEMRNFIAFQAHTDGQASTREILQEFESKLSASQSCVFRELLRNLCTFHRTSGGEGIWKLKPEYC
Chain of UniProt Q14689 (Q14689 whole entry, looked up): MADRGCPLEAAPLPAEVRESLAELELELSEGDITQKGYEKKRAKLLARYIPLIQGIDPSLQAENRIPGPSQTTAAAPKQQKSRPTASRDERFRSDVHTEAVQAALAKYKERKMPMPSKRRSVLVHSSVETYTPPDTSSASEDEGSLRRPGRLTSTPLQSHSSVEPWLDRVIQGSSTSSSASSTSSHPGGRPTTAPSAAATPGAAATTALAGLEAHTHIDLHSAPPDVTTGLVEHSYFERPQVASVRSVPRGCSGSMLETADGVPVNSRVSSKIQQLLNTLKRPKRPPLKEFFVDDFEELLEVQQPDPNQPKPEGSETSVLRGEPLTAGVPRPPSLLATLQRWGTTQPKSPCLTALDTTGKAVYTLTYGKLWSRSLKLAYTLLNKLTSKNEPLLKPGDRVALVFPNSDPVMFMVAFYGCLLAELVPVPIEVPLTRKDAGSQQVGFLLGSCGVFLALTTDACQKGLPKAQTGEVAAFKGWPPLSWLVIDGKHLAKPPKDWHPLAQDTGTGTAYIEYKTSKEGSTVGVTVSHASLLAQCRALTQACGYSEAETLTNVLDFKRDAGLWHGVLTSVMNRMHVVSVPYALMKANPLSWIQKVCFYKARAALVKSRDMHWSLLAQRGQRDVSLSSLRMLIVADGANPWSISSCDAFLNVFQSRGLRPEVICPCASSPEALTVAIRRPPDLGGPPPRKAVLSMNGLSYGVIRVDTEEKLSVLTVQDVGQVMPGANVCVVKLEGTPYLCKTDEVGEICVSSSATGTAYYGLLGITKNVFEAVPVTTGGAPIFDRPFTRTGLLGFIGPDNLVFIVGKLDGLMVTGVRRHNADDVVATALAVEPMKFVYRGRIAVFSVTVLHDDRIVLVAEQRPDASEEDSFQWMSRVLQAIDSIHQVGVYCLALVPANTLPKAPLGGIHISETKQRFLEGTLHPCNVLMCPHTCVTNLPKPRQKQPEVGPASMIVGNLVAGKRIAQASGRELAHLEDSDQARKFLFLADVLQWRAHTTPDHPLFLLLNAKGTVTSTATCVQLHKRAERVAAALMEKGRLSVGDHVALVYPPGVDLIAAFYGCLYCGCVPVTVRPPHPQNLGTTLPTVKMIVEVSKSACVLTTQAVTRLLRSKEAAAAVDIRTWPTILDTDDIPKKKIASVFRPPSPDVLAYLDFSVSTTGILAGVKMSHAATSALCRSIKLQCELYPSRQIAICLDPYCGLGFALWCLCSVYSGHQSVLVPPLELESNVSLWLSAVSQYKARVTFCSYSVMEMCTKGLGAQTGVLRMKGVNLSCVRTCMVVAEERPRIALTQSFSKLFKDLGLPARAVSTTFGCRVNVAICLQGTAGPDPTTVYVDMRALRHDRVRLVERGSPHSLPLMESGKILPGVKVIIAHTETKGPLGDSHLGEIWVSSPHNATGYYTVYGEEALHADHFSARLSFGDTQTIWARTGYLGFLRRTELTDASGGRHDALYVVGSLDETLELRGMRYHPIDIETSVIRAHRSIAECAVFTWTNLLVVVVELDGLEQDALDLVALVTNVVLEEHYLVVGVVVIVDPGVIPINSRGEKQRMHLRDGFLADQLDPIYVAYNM
Chain of UniProt Q9BQI3 (Q9BQI3 whole entry, looked up): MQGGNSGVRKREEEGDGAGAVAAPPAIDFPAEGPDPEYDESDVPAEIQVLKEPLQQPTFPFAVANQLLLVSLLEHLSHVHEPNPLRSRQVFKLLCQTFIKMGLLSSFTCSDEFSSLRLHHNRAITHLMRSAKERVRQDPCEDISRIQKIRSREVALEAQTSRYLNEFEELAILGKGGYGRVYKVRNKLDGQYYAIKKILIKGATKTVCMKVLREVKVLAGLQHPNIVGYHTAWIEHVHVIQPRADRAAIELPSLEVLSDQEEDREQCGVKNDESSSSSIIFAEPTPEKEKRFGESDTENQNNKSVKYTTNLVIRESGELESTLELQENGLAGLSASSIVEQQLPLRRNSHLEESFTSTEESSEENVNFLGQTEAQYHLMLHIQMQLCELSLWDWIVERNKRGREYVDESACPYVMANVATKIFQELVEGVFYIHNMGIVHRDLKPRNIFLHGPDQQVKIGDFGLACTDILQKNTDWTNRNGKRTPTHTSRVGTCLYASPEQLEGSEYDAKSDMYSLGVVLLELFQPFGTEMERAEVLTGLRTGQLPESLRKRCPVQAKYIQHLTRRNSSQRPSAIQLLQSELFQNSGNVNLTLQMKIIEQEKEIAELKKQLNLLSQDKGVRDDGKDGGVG
Chain of UniProt O60231 (O60231 whole entry, looked up): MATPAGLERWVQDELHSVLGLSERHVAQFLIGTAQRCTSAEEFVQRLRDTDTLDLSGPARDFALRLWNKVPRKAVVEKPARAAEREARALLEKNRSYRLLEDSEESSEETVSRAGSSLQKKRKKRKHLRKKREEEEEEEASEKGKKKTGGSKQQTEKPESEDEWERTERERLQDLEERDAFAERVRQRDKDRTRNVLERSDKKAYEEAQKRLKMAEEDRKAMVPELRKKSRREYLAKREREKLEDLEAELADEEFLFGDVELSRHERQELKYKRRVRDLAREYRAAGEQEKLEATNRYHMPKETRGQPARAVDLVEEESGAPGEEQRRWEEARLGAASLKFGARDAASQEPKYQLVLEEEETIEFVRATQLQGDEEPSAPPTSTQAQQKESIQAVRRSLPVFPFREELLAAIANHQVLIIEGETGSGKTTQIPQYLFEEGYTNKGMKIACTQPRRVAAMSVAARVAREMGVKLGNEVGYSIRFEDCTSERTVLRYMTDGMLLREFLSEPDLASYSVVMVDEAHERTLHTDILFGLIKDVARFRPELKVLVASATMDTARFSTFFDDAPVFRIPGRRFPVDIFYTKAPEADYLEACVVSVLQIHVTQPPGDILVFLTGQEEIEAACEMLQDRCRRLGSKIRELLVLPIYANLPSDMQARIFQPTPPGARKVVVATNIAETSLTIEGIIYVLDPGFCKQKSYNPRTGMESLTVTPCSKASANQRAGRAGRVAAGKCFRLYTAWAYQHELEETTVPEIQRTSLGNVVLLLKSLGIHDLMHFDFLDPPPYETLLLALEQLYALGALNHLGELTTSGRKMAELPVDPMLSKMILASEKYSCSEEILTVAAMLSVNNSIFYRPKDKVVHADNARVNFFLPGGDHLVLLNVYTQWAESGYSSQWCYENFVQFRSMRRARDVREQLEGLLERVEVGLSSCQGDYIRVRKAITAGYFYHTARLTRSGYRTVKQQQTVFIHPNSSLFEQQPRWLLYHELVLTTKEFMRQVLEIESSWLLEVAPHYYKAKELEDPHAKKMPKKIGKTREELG
Chain of UniProt O76075 (O76075 whole entry, looked up): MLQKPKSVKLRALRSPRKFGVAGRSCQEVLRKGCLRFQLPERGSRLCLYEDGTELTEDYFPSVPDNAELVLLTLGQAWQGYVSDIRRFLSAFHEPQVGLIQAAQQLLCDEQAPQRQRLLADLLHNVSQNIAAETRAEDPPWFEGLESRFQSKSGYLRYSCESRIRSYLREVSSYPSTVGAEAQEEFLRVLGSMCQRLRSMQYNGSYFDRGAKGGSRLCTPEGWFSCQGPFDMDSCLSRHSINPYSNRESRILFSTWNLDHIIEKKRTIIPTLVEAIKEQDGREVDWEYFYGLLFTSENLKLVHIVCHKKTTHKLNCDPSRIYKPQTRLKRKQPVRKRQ

Target	log2 fold change [1]	log2 fold change (crizotinib)	log2 fold change [2]	log2 fold change [3]	log2 fold change (duvelisib)	log2 fold change (gandotinib)	log2 fold change (tozasertib)	log2 fold change [4]	log2 fold change (doramapimod)	log2 fold change (ispinesib)
DOCK8 (UniProt Q8NF50)	0.216	-0.011	-0.075	0.67 (active)	0.038	0.146	-0.119	-0.036	-0.004	-0.402
EXOC4 (UniProt Q96A65)	0.003	-0.275	-0.099	0.098	-0.028	-0.068	0.041	0.162	0.016	-0.29
DNAAF2 (UniProt Q9NVR5)	0.018	-0.015	-0.067	0.003	0.019	-0.182	0.02	-0.034	0.042	0.032
DFFB (UniProt O76075)	0.018	0.072	0.012	0.106	0.037	-0.017	-0.123	-0.012	-0.021	-0.006
DHX16 (UniProt O60231)	0.023	-0.013	0.182	-0.03	-0.013	-0.06	-0.02	0.053	-0.018	-0.01
DHRS1 (UniProt Q96LJ7)	0.009	0.248	0.089	-0.028	0.438	0.297	0.009	0.571	0.557	0.247
EXOC1 (UniProt Q9NV70)	-0.036	-0.336	-0.007	0.174	-0.013	-0.179	-0.016	0.067	0.138	-0.472 (active)
DNAJC19 (UniProt Q96DA6)	0.008	-0.073	0.055	-0.089	0.004	0.011	0.007	-0.017	-0.011	-0.069
FAF2 (UniProt Q96CS3)	0.049	-0.056	0.042	0.049	0.031	0.022	0.016	0.059	0.023	-0.011
ERCC6 (UniProt Q03468)	-0.12	0.061	0.011	-0.127	0.044	0.017	-0.051	-0.103	0.053	0.152
DYNC1I2 isoform 5 (UniProt Q13409)	0.026	0.055	-0.035	-0.007	0.019	0.027	-0.022	-0.007	-0.011	0.028
EFL1 (UniProt Q7Z2Z2)	0.02	-0.055	0.074	0.016	0.002	-0.056	-0.009	0.029	-0.013	-0.018
DNAJC7 (UniProt Q99615)	0.027	-0.014	0.048	-0.028	0.019	-0.088	-0.021	0.095	-0.057	0.001
DCUN1D1 (UniProt Q96GG9)	-0.027	-0.061	-0.047	-0.067	0.004	-0.059	-0.004	0.002	-0.053	0.036
DIP2A (UniProt Q14689)	-0.094	0.087	0.159	-0.01	0.071	0.023	-0.077	0.081	0.141	0.01
EXOC2 (UniProt Q96KP1)	0.006	-0.308	-0.112	0.101	-0.081	0.009	0.017	0.119	0.06	-0.394 (active)
CYP51A1 (UniProt Q16850)	0.028	0.12	-0.162	0.147	-0.075	-0.111	-0.031	0	0.156	0.117
FAM114A2 (UniProt Q9NRY5)	-0.005	-0.197	0.026	-0.026	0.014	-0.06	0.002	0.011	-0.052	-0.096
FAM122A (UniProt Q96E09)	0.077	-0.032	-0.267	-0.042	0.059	-0.015	0.038	-0.015	0.014	0
EIF2AK1 (UniProt Q9BQI3)	0.023	0.015	0.015	0.045	-0.007	0.137	-0.028	0.053	0.068	-0.024
FADS3 (UniProt Q9Y5Q0)	0.042	-0.237	0.198	0.055	0.079	-0.058	-0.042	0.073	-0.013	-0.311 (active)
EXOC8 (UniProt Q8IYI6)	-0.062	-0.32 (active)	0.109	0.053	0.004	-0.203	0.048	0.063	0.007	-0.364 (active)
DMXL1 (UniProt Q9Y485)	-0.012	-0.092	0.002	0.048	-0.011	-0.013	-0.03	0	0.047	-0.217
DPP8 (UniProt Q6V1X1)	0.04	-0.003	0.011	-0.048	0.025	-0.038	-0.027	0.006	0.008	0.019
FAAP100 (UniProt Q0VG06)	-0.043	-0.027	0.142	-0.051	0.041	-0.096	-0.023	-0.077	0.033	-0.006
DNAJB12 (UniProt Q9NXW2)	0.02	-0.029	0.038	0.035	-0.009	-0.073	-0.001	0.097	-0.034	-0.227 (active)
DNAH5 (UniProt Q8TE73)	0.049	0.145	-0.007	-0.076	0.117	0.013	0.082	-0.052	-0.031	0.057
CUX1 isoform 2 (UniProt Q13948)	-0.217	-0.063	0.029	-0.063	0.029	-0.046	-0.029	0.002	-0.015	-0.008
CTSB (UniProt P07858)	0.048	-0.508 (active)	0.057	-0.042	0.016	0.006	-0.006	0.015	-0.014	-0.403 (active)
